Results as given in PubChem BioAssay (NCATS).
Inconclusive results are not listed. A call without a number means that no potency is given here. Activity calls are given as the source filed them. Unless noted, calls come from the whole dose curve; as a rule, active = well fitted curve in the direction sought with a large enough effect; inconclusive = small, poorly fitted or top-dose-only effect, or another doubt; inactive = no such curve, though single readings can be large; an effect the other way counts as inactive or inconclusive. Peptide text beside a SMILES is read from it.

Legend:
[1] = target: Cytochrome P450 3A4 (Homo sapiens) (UniProt P08684); test: qHTS Assay for Inhibitors and Substrates of Cytochrome P450 3A4 (AID 884); note: nearly all actives have a fitted effect of over 50% in size
Chain of Cytochrome P450 3A4 (Homo sapiens) (P08684 whole entry, looked up): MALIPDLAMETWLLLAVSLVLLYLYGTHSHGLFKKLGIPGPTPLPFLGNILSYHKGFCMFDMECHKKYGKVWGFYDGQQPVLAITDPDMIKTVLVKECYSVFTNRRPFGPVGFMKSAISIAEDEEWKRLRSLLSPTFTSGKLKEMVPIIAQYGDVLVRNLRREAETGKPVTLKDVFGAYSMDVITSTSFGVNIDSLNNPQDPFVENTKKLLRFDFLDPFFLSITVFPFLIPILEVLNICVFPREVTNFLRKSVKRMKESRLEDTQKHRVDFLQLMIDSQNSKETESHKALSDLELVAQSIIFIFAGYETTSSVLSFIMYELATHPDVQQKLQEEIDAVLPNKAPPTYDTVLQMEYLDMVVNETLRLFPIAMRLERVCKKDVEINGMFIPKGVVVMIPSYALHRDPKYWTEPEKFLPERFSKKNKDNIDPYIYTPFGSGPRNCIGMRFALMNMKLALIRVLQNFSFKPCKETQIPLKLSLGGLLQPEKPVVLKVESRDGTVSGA
Outline: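 20 nM human CYP3A4 with 25 uM Luciferin-PPXE (at KM) in 200 mM KPO4, preincubated 10 min with compound; NADPH regeneration started a 60 min RT reaction. Luciferin detected by luminescence, normalized to 57 uM ketoconazole as full inhibition.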

[2] = Confirmation and Secondary Assay for Modulators of Hemoglobin Beta Chain Splicing at IVS2 654 locus (AID 910);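 note: HeLa cells stably carrying EGFP split by mutant beta-globin IVS2-654 intron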
Outline: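 HeLa cells stably expressing EGFP interrupted by β-globin IVS2-654 intron, seeded overnight in Opti-MEM/2% FCS, then treated 2 days at 37 °C. Restored splicing read as total peak GFP intensity per well by laser scanning cytometry (488 nm excitation, 500–520 nm emission); 500 nM antisense PNA as control.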

[3] = Confirmation and Secondary Assay for Modulators of Hemoglobin Beta Chain Splicing at IVS2 705 locus (AID 930);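 note: HeLa cells stably expressing the EGFP-705 splicing reporter; GFP fluorescence per well restored by corrected splicing of the IVS2-705 intron in EGFP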
Outline: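 Stable HeLa line with EGFP disrupted by mutant beta-globin intron 2 (705). Overnight attachment, then 2 days of compound at 37C, 5% CO2. Signal: peak GFP intensity summed over objects 5-250 µm.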

[4] = qHTS Assay for Lipid Storage Modulators (AID 1519; calls by dose curve); conditions: Drosophila S3 cells, BODIPY lipid droplet/cell ratio, laser cytometry, cells loaded with oleic acid; for activity change, negative = inhibition: at 57.5 µM (top of the series)
Outline: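 Cells seeded at 5,000 per well were treated with compounds over a concentration series and loaded with oleic acid (400 uM, as added). Lipid droplet fluorescence (488 nm excitation, 500-530 nm channel) was read by laser-scanning cytometry and normalized to 20 uM Triacsin C.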

[5] = target: Ubiquitin carboxyl-terminal hydrolase 1 (Homo sapiens) (UniProt O94782); test: Inhibitors of USP1/UAF1: Pilot qHTS (AID 504865);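 note: rhodamine fluorescence freed from ubiquitin-rhodamine substrate followed over time; top concentration of the series differs between compounds; nearly all actives have a fitted effect of over 35% in size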
Chain of Ubiquitin carboxyl-terminal hydrolase 1 (Homo sapiens) (O94782 whole entry, looked up): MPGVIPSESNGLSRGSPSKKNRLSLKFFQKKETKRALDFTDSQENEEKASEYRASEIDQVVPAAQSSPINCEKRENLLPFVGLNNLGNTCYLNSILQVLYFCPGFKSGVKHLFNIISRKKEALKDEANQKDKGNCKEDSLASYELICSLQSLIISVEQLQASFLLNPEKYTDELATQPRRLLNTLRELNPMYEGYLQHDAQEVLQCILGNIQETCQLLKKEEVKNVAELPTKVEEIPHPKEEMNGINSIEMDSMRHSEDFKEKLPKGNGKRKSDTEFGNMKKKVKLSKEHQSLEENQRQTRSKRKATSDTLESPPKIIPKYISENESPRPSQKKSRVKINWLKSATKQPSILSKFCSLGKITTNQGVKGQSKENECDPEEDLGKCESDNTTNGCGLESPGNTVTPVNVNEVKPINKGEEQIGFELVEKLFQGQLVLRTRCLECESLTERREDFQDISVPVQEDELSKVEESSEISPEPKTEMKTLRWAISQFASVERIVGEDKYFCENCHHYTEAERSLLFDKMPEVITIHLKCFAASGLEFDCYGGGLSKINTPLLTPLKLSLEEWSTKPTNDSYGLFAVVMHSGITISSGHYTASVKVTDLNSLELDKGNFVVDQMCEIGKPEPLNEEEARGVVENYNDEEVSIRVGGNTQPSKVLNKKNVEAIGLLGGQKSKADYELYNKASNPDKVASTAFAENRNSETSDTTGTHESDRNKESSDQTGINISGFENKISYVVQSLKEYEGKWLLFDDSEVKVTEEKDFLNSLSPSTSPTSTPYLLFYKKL
Outline: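 Deubiquitinase activity followed as kinetic rhodamine fluorescence release from 150 nM Ub-Rho. 1 nM USP1/UAF1 with compound, after 15 min room-temperature preincubation, in HEPES pH 7.8 buffer containing TCEP, EDTA, BSA and Tween-20.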

[6] = measured here: cell count channel max response
[7] = measured here: lipid channel max response

Compound | Potency [1] | Potency [2] | Potency [3] | activity change, negative = inhibition [4] | max response [4, 6] [%] | max response [4, 7] [%] | Potency [5]
C=CCSCC=C | inactive | inactive | inactive | 6.16% (inactive) | -10.4 | -1.96 | inactive
CCC(CCC(C)C1CCC2C3CCC4CC(O)CC[C@@]4(C)C3CC[C@@]12C)C(C)C (stereo not given in full) | inactive | inactive | inactive | 7.69% (inactive) | 1.31 | 10.4 | inactive
NCCC(=O)N[C@H](Cc1cnc[nH]1)C(=O)O | inactive | inactive | inactive | 4.17% (inactive) | 11.4 | 10.9 | inactive
CC(C)c1c(O)c(-c2cc3c(c(C(C)C)c2O)CCC2C(C)(C)CCC[C@@]32C)cc2c1CCC1C(C)(C)CCC[C@@]21C (stereo not given in full) | inactive | inactive | inactive | 8.62% (inactive) | 4.25 | 16.8 | inactive
NC(=O)c1ccc[n+]([C@@H]2OC(COP(=O)([O-])OP(=O)(O)OCC3OC(n4cnc5c(N)ncnc54)C(OP(=O)(O)O)C3O)C(O)C2O)c1 (stereo not given in full) | inactive | inactive | inactive | 5.09% (inactive) | 9.14 | 18.1 | inactive
CC1=C(/C=C/C(C)=C/C=C/C(C)=C/C=C/C=C(C)/C=C/C=C(C)/C=C/C2=C(C)C(=O)C(O)CC2(C)C)C(C)(C)CC(O)C1=O (stereo not given) | inactive | inactive | inactive | 2.55% (inactive) | 25.7 | 27.4 | inactive
CSc1ncnc2c1ncn2C1OC(CO)C(O)C1O (stereo not given) | inactive | inactive | inactive | -6.93% (inactive) | -18.3 | -24.7 | inactive
CCOC(=O)c1c(C)cc(O)c(C)c1O | inactive | inactive | inactive | 6.04% (inactive) | 15.9 | 23.2 | inactive
Nc1ncnc2nc(Cl)[nH]c12 | inactive | inactive | inactive | 2.56% (inactive) | -7.94 | -3 | inactive
O=C(O)C(O)[C@@](O)(Cc1ccc(O)cc1)C(=O)O (stereo not given in full) | inactive | inactive | inactive | 5.41% (inactive) | 10.8 | 18.1 | inactive
COc1cc(O)ccc1C(C)=O | inactive | inactive | inactive | 7.68% (inactive) | 24.4 | 34.1 | inactive
C=CCSCC(N)C(=O)O (stereo not given) | inactive | inactive | inactive | 7.56% (inactive) | 17.4 | 25.7 | inactive
CC(=O)NC(CC(=O)O)C(=O)O (stereo not given) | inactive | inactive | inactive | 2.97% (inactive) | 13.4 | 18 | inactive
NCCCCC(N)C(=O)NC(Cc1ccc(O)cc1)C(=O)NC(CCCCN)C(=O)O (stereo not drawn) (H-Lys-Tyr-Lys-OH; configuration not given here) | inactive | inactive | inactive | 1.3% (inactive) | 3.42 | 5.58 | inactive
CC1O[C@@H](Oc2c(-c3ccc(O)c(O)c3)oc3cc(O)cc(O)c3c2=O)C(O)C(O)C1O (stereo not given in full) | inactive | inactive | inactive | 10.2% (inactive) | 19.3 | 40.6 | inactive
CC1(O)CC2C(CC1O)C2(C)C (stereo not given) | inactive | inactive | inactive | 2.85% (inactive) | -5.99 | -2.1 | inactive
CC1(C)C=Cc2cc3ccc(=O)oc3cc2O1 | inactive | inactive | inactive | 11.6% (inactive) | -4.2 | 7.43 | inactive
CC(=O)OC1CC[C@@]2(C)C(CC[C@@]3(C)C2CC=C2C4CC(C)(C)CC[C@]4(C)CC[C@@]23C)C1(C)C (stereo not given in full) | inactive | inactive | inactive | 4.64% (inactive) | 6.83 | 14 | inactive
Nc1nc(Cl)c2ncn(C3OC(CO)C(O)C3O)c2n1 (stereo not given) | inactive | inactive | inactive | 1.75% (inactive) | -10 | -7.18 | inactive
CC(CCC(=O)O)C1CCC2C3CC[C@@H]4CCCC[C@@]4(C)C3CC[C@@]12C (stereo not given in full) | inactive | inactive | inactive | 2.19% (inactive) | 13.8 | 19 | inactive
CC1(C)OC2C[C@](O)(C(N)=O)C[C@H](O)[C@H]2O1 (stereo not given in full) | inactive | inactive | inactive | 3.65% (inactive) | 15.6 | 23.7 | inactive
CCCC1CC(C(=O)N[C@H](C(C)O)C2OC(SC)[C@@H](O)C(O)C2O)N(C)C1 (stereo not given in full) | inactive | inactive | inactive | 12.2% (inactive) | 19.1 | 38.8 | inactive
CC(=O)OC1CC[C@@]2(C)C(CC[C@@]3(C)C2CC=C2C4CC(C)(C)CC[C@]4(C(=O)O)CC[C@@]23C)C1(C)C (stereo not given in full) | inactive | inactive | inactive | 9.65% (inactive) | 12.5 | 29 | inactive
CCCCCC1C(=O)CCC1CC(=O)OC (stereo not given) | inactive | inactive | inactive | 7.58% (inactive) | 6.16 | 16 | inactive
OCC1OC(n2cnc3c(NCc4ccco4)ncnc32)C(O)C1O (stereo not given) | inactive | inactive | inactive | -0.247% (inactive) | -4.44 | -3.92 | inactive

Compound | Potency [1] | Potency [2] | Potency [3] | activity change, negative = inhibition [4] | max response [4, 6] [%] | max response [4, 7] [%] | Potency [5]
COc1ccc(/C=C/c2cc(O)cc(O[C@H]3OC(CO)C(O)C(O)C3O)c2)cc1 (stereo not given in full) | inactive | inactive | inactive | 8.33% (inactive) | 12.8 | 23 | inactive
CC1(C)CC2C1CC[C@]1(C)CCC3C(C(=O)O)CC(=O)O[C@]32C1 (stereo not given in full) | inactive | inactive | inactive | 3.56% (inactive) | 4.93 | 10.6 | inactive
Nc1nc(O)c2ncn([C@H]3CC[C@@H](CO)O3)c2n1 | inactive | inactive | inactive | 7.72% (inactive) | -2.43 | 2.95 | inactive
C=C1C(N)CC2CC1C2(C)C (stereo not given) | inactive | inactive | inactive | 1.08% (inactive) | 14 | 14.9 | inactive
CN(C)CC/C=C1/c2ccccc2COc2ccccc21 | inactive | inactive | inactive | 0.286% (inactive) | 3.97 | 10.6 | inactive
CC1(C)SC2C(NC(=O)C(NC(=O)N3CCNC3=O)c3ccccc3)C(=O)N2C1C(=O)O (stereo not given) | inactive | inactive | inactive | 8.06% (inactive) | 17.4 | 28.9 | inactive
CC(=O)Oc1c(C)cccc1C(=O)O | inactive | inactive | inactive | 5.46% (inactive) | 15.6 | 23.9 | inactive
COc1ccc(C(=O)c2ccccc2)c(O)c1O | inactive | inactive | inactive | 1.94% (inactive) | -24.4 | -18 | inactive
CC1CC[C@@]2(OC1)OC1CC3C4CC=C5CC(O)CC[C@@]5(C)C4CC[C@]3(C)C1C2C (stereo not given in full) | inactive | inactive | inactive | 5.92% (inactive) | 10.1 | 19 | inactive
CC(C)=CCc1c(O)cc(C)oc1=O | inactive | inactive | inactive | 0.619% (inactive) | 9.29 | 11.1 | inactive
CC(=O)Oc1ccc2c(c1OC(C)=O)OCC1(O)Cc3c(cc(OC(C)=O)c(OC(C)=O)c3OC(C)=O)C21 (stereo not given) | inactive | inactive | inactive | 0.943% (inactive) | 9.82 | 11.3 | inactive
CC(=O)N1CCCC1C(=O)O (stereo not given) | inactive | inactive | inactive | 7.19% (inactive) | 1.45 | 9.22 | inactive
COC1C(O)C(CO)OC1n1cnc2c(=O)[nH]c(N)nc21 (stereo not given) | inactive | inactive | inactive | 5.46% (inactive) | 13.5 | 20.7 | inactive
Nc1nc2nc(Cl)[nH]c2c(=O)[nH]1 | inactive | inactive | inactive | 6.34% (inactive) | 6.47 | 14.5 | inactive
COc1ccc(-c2cc(=O)c3c(O)c(OC)c(OC)c(OC)c3o2)cc1 | inactive | inactive | inactive | 5.49% (inactive) | 14.3 | 20.3 | inactive
Nc1nc2c(nc(Br)n2C2OC(CO)C(O)C2O)c(=O)[nH]1 (stereo not given) | inactive | inactive | inactive | 2.67% (inactive) | 15.6 | 18.1 | inactive
COC(=O)/C(C)=C/CC12OC(C)(C)C3CC(C=C4C(=O)c5cc6c(c(CCC(C)(C)Cl)c5OC431)OC1(C)CCC(=C(C)C)C6C1)C2=O (stereo not given) | inactive | inactive | inactive | 14.1% (inactive) | 7.63 | 20.5 | inactive
NC(CCC(=O)NC(CCSC(CC(=O)O)C(=O)O)C(=O)NCC(=O)O)C(=O)O (stereo not given) | inactive | inactive | inactive | 6.92% (inactive) | 13.3 | 21.2 | inactive
Cc1cn(C2CCC(CO)O2)c(=O)[nH]c1=O (stereo not given) | inactive | inactive | inactive | 4.05% (inactive) | 13.1 | 17.4 | inactive
Nc1nc2c([nH]c(=S)n2C2OC(CO)C(O)C2O)c(=O)[nH]1 (stereo not given) | inactive | inactive | inactive | 2.15% (inactive) | 0.955 | 15.7 | inactive
Nc1nc2c([nH]c(=O)n2C2OC(CO)C(O)C2O)c(=O)[nH]1 (stereo not given) | inactive | inactive | inactive | 1.54% (inactive) | 9.74 | 13.6 | inactive
CC(C)CCCC(C)C1CCC2C3CC(=O)[C@H]4CC(O)CC[C@]4(C)C3CC[C@@]12C (stereo not given in full) | inactive | inactive | inactive | -8.35% (inactive) | -5.43 | -14 | inactive
CNC1C(O)[C@@H]2OC(O[C@@H]3C(O)C(O)C(N)C[C@H]3N)C(N)C[C@H]2O[C@H]1O[C@@H]1OC(CO)C(N)C(O)C1O (stereo not given in full) | inactive | inactive | inactive | 6.47% (inactive) | 16.9 | 24.6 | inactive
CCC(C(=O)O)c1ccccc1 (stereo not given) | inactive | inactive | inactive | 0.321% (inactive) | 8.63 | 10.3 | inactive
Nc1nc2c(c(=O)[nH]1)N(C=O)C(CNc1ccc(C(=O)NC(CCC(=O)O)C(=O)O)cc1)CN2 (stereo not given) | inactive | inactive | inactive | 6.17% (inactive) | 17.6 | 27.2 | inactive
